# Measurements: the supplement of paper PMC3414501
# Where a name gives a salt, the structure may show the parent alone.
# Tested on: S. cerevisiae SK1 pCDA2-eGFP (USY613), sporulating
# Assay: CDA2-GFP sporulation assay sensitivity score (z-score vs DMSO controls); higher = stronger inhibition of sporulation, active = hit call of the paper
# 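Note: active if sensitivity score above 5.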
row,SMILES,CDA2-GFP sporulation assay sensitivity score
1,"O=c1c(O[C@@H]2O[C@H](CO)[C@H](O)[C@H](O)[C@H]2O)c(-c2ccc(O)c(O)c2)oc2cc(O)cc(O)c12 [Hyperoside] (stock concentration (mM, diluted 1:100): 8.8)",0.06 (inactive)
2,"CCS(=O)(=O)CCn1c([N+](=O)[O-])cnc1C [Tinidazole] (stock concentration (mM, diluted 1:100): 10)",1.26 (inactive)
3,"O=c1[nH]c(=O)n(C2CCCO2)cc1F (configuration not stated) [Ftorafur] (stock concentration (mM, diluted 1:100): 10)",0.02 (inactive)
4,"COc1nc(C)nc(Cl)c1NC1=NCCN1 [Moxonidine hydrochloride] (stock concentration (mM, diluted 1:100): 9.2)",0.6 (inactive)
5,"CN(CCOc1ccc(CC2SC(=O)NC2=O)cc1)c1ccccn1 (configuration not stated) [Rosigltazone hydrochloride] (stock concentration (mM, diluted 1:100): 8.2)",-0.4 (inactive)
6,"C[C@@H](c1ncncc1F)[C@](O)(Cn1cncn1)c1ccc(F)cc1F [Voriconazole] (stock concentration (mM, diluted 1:100): 9.9)",-0.46 (inactive)
7,"O=C1c2cccc3c2[C@H](CCC3)CN1[C@@H]1CN2CCC1CC2 [Palonosetron hydrochloride] (stock concentration (mM, diluted 1:100): 10)",8.71 (inactive)
8,"COCCCOc1ccnc(C[S+]([O-])c2nc3ccccc3[nH]2)c1C (configuration not stated) [Rabeprazole] (stock concentration (mM, diluted 1:100): 10.6)",11.4 (active)
9,"NC(N)=NC(=O)c1nc(Cl)c(N)nc1N (stock concentration (mM, diluted 1:100): 8.2)",6.05 (active)
10,"COc1ccc2c(c1)c(CC(=O)O)c(C)n2C(=O)c1ccc(Cl)cc1 [Indomethacin] (stock concentration (mM, diluted 1:100): 10.5)",0.38 (inactive)
11,"O=C(CCCN1CC=C(n2c(=O)[nH]c3ccccc32)CC1)c1ccc(F)cc1 [Droperidol] (stock concentration (mM, diluted 1:100): 10)",3.12 (inactive)
12,"C[C@H]1C[C@H]2[C@@H]3CCC4=CC(=O)C=C[C@]4(C)[C@@]3(Cl)[C@@H](O)C[C@]2(C)[C@@]1(O)C(=O)CO [Beclomethasone] (stock concentration (mM, diluted 1:100): 10)",1.56 (inactive)
13,"CC(C)c1ccc2oc3nc(N)c(C(=O)O)cc3c(=O)c2c1 [Amlexanox] (stock concentration (mM, diluted 1:100): 10)",-0.73 (inactive)
14,"c1cnc(N2CCN(Cc3ccc4c(c3)OCO4)CC2)nc1 [Piribedil] (stock concentration (mM, diluted 1:100): 9.7)",6.47 (inactive)
15,"C[C@]12CCC(=O)C=C1CC[C@@H]1[C@@H]2CC[C@@]2(C)[C@H]1CC[C@]2(O)C(=O)CO [Cortodoxone] (stock concentration (mM, diluted 1:100): 10)",5 (inactive)
16,"CC[C@H]1OC(=O)[C@H](C)C(=O)[C@H](C)[C@@H](O[C@@H]2O[C@H](C)C[C@H](N(C)C)[C@H]2O)[C@](C)(OC)C[C@@H](C)C(=O)[C@H](C)[C@H]2N(CCCCn3cnc(-c4cccnc4)c3)C(=O)O[C@]12C [Telithromycin] (stock concentration (mM, diluted 1:100): 10)",4.62 (inactive)
17,"CC(=O)OCC(=O)NCCCOc1cccc(CN2CCCCC2)c1 [Roxatidine acetate hydrochloride] (stock concentration (mM, diluted 1:100): 9.1)",0.57 (inactive)
18,"CCN1CC(CCN2CCOCC2)C(c2ccccc2)(c2ccccc2)C1=O (configuration not stated) [Doxapram hydrochloride] (stock concentration (mM, diluted 1:100): 10.4)",-0.58 (inactive)

# Tested on: S. cerevisiae NKY1551 his4x/his4B, sporulating
# Assay: HIS4 meiotic recombination assay sensitivity score (z-score vs DMSO controls); higher = stronger inhibition of sporulation/recombination, active = hit call of the paper
row,SMILES,HIS4 meiotic recombination assay sensitivity score
1,"Cc1cn([C@H]2C=C[C@@H](CO)O2)c(=O)[nH]c1=O [Stavudine] (stock concentration (mM, diluted 1:100): 10)",-1.75 (inactive)
2,"CO[C@H]1/C=C/O[C@@]2(C)Oc3c(C)c(O)c4c(c3C2=O)C2=NC3(CCN(CC(C)C)CC3)NC2=C(NC(=O)/C(C)=C\C=C\[C@H](C)[C@H](O)[C@@H](C)[C@@H](O)[C@@H](C)[C@H](OC(C)=O)[C@@H]1C)C4=O [Rifabutin] (stock concentration (mM, diluted 1:100): 10)",-1.4 (inactive)
3,"CC(=O)[C@]1(O)Cc2c(O)c3c(c(O)c2[C@@H](O[C@H]2C[C@H](N)[C@H](O)[C@H](C)O2)C1)C(=O)c1ccccc1C3=O [Idarubicin hydrochloride] (stock concentration (mM, diluted 1:100): 9.3)",-2.94 (inactive)
4,"CCC(=O)NS(=O)(=O)c1ccc(-c2c(-c3ccccc3)noc2C)cc1 [Parecoxib] (stock concentration (mM, diluted 1:100): 9.8)",0.05 (inactive)
5,"Nc1nc(Cl)nc2c1ncn2[C@@H]1O[C@H](CO)[C@@H](O)[C@H]1O [2-Chloroadenosine] (stock concentration (mM, diluted 1:100): 10)",-0.54 (inactive)
6,"CC=CC(=O)N(CC)c1ccccc1C [Crotamiton] (stock concentration (mM, diluted 1:100): 10.3)",3.54 (inactive)
7,"Cc1onc(-c2ccccc2)c1-c1ccc(S(N)(=O)=O)cc1 [Valdecoxib] (stock concentration (mM, diluted 1:100): 10)",-1.51 (inactive)
8,"Nc1nc(Cl)nc2c1ncn2[C@H]1C[C@H](O)[C@@H](CO)O1 [2-Chloro-2-Deoxyadenosine] (stock concentration (mM, diluted 1:100): 10)",-1.07 (inactive)
9,"CCN1CCC[C@H]1CNC(=O)c1cc(S(N)(=O)=O)ccc1OC [Levosulpiride] (stock concentration (mM, diluted 1:100): 10)",0.77 (inactive)
10,"Cc1occc(=O)c1O [Maltol] (stock concentration (mM, diluted 1:100): 10)",0.46 (inactive)
11,"C[C@@H]1C[C@H]2[C@@H]3CCC4=CC(=O)C=C[C@]4(C)[C@@]3(F)[C@@H](O)C[C@]2(C)[C@H]1C(=O)CO [Desoximetasone] (stock concentration (mM, diluted 1:100): 10)",-1.12 (inactive)
12,"CCOC(=O)[C@H](CCc1ccccc1)N[C@@H](C)C(=O)N1[C@H](C(=O)O)C[C@@H]2CCC[C@@H]21 [Ramipril] (stock concentration (mM, diluted 1:100): 10)",-1.04 (inactive)
13,"O=C1c2c(O)cc(O)cc2OC(c2ccc(O)c(O)c2)C1O (configuration not stated) [Taxifolin] (stock concentration (mM, diluted 1:100): 10.1)",-0.52 (inactive)
14,"CCOC(=O)[C@@]1(CCCCCCOc2ccc(Cl)cc2)CO1 [Etomoxir] (stock concentration (mM, diluted 1:100): 10)",-1.14 (inactive)
15,"CN1[C@@H](CC(=O)c2ccccc2)CCC[C@H]1C[C@H](O)c1ccccc1 [Lobeline hydrochloride] (stock concentration (mM, diluted 1:100): 10)",0.57 (inactive)
16,"Cc1nc2n(c(=O)c1CCN1CCC(c3noc4cc(F)ccc34)CC1)CCCC2 [Risperidone] (stock concentration (mM, diluted 1:100): 10)",1.75 (inactive)
17,"COc1cccc2c1C(=O)c1c(O)c3c(c(O)c1C2=O)C[C@@](O)(C(=O)CO)C[C@@H]3O[C@H]1C[C@H](N)[C@H](O)[C@H](C)O1 [Doxorubicin hydrochloride] (stock concentration (mM, diluted 1:100): 9.4)",-0.73 (inactive)
18,"CC[C@H](C)C(=O)O[C@H]1C[C@H](O)C=C2C=C[C@H](C)[C@H](CC[C@@H](O)C[C@@H](O)CC(=O)O)[C@H]21 [Pravastatin sodium] (stock concentration (mM, diluted 1:100): 9.5)",-0.46 (inactive)
19,"COc1cc(OC)c(C(=O)CCCN2CCCC2)c(OC)c1 [Buflomedil hydrochloride] (stock concentration (mM, diluted 1:100): 8.9)",-1.08 (inactive)
20,"O=c1c(O[C@@H]2O[C@H](CO)[C@H](O)[C@H](O)[C@H]2O)c(-c2ccc(O)c(O)c2)oc2cc(O)cc(O)c12 [Hyperoside] (stock concentration (mM, diluted 1:100): 8.8)",0.06 (inactive)
21,"CCS(=O)(=O)CCn1c([N+](=O)[O-])cnc1C [Tinidazole] (stock concentration (mM, diluted 1:100): 10)",-1.77 (inactive)
22,"O=c1[nH]c(=O)n(C2CCCO2)cc1F (configuration not stated) [Ftorafur] (stock concentration (mM, diluted 1:100): 10)",0.93 (inactive)
23,"COc1nc(C)nc(Cl)c1NC1=NCCN1 [Moxonidine hydrochloride] (stock concentration (mM, diluted 1:100): 9.2)",-0.58 (inactive)
24,"CN(CCOc1ccc(CC2SC(=O)NC2=O)cc1)c1ccccn1 (configuration not stated) [Rosigltazone hydrochloride] (stock concentration (mM, diluted 1:100): 8.2)",2.69 (inactive)
